Measured values from paper PMC7862700, “An all-to-all approach to the identification of sequence-specific readers for epigenetic DNA modifications on cytosine”.

Assays:
Test in all cases: DAPPL (digital affinity profiling via proximity ligation, sequencing); 10 mM Tris-HCl pH 7.5, 50 mM NaCl, 1 mM DTT, 4% glycerol, room temperature, 30 min; GST-TFs on glutathione beads, 16-mer random dsDNA library, 0.1% formaldehyde crosslink after washing; high values mean tight binding
FLI1 = target: T1, FLI1 (Homo sapiens, UniProt Q01543 1-452); settings: protein: recombinant; tags: N-terminal GST; dsDNA, one strand shown
T1 sequence: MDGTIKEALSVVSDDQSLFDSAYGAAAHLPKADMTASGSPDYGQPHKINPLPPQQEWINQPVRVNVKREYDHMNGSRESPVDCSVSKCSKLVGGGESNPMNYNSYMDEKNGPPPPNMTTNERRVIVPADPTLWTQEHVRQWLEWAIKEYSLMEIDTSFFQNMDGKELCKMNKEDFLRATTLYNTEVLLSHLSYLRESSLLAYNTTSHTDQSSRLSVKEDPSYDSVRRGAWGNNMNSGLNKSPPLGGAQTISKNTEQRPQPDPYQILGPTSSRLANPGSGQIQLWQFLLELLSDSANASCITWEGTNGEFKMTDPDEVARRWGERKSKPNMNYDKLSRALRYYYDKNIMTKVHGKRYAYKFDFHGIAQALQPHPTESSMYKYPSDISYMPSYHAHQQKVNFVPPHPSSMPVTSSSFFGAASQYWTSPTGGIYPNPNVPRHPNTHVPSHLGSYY
Summary of the method: (§1)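 Binding signal is defined as a hexamer's read frequency for one factor over its frequency for the tag-only sample. To obtain reads, GST-fused human transcription factors were expressed in yeast, captured on glutathione beads, barcoded with DNA and pooled with that sample. Pools met 200 nmole of a 16-mer random double-stranded DNA library in Tris/NaCl/DTT/glycerol buffer for 30 min at room temperature before washing, 0.1% formaldehyde crosslinking, proximity ligation (BsaI/T4 ligase, 1 h, 37 °C), PCR and Illumina NextSeq500 sequencing.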

ELK1 = target: T2, ELK1 (Homo sapiens, UniProt P19419 1-428); settings: protein: recombinant; tags: N-terminal GST; dsDNA, one strand shown
T2 sequence: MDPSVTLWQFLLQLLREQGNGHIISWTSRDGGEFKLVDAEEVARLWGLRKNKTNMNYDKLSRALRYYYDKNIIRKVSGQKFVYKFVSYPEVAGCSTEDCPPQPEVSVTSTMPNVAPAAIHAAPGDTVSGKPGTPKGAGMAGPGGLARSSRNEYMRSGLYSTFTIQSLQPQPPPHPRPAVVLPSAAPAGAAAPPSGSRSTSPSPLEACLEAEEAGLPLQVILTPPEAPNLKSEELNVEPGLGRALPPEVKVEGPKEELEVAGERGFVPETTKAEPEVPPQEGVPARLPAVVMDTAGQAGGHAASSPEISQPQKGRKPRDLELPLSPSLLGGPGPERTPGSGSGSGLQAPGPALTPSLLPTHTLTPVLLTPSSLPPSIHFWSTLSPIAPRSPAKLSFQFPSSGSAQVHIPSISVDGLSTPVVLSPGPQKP
Summary of the method: as §1

GABPA = target: T3, GABPA (Homo sapiens, UniProt Q06546 1-454); settings: protein: recombinant; tags: N-terminal GST; dsDNA, one strand shown
T3 sequence: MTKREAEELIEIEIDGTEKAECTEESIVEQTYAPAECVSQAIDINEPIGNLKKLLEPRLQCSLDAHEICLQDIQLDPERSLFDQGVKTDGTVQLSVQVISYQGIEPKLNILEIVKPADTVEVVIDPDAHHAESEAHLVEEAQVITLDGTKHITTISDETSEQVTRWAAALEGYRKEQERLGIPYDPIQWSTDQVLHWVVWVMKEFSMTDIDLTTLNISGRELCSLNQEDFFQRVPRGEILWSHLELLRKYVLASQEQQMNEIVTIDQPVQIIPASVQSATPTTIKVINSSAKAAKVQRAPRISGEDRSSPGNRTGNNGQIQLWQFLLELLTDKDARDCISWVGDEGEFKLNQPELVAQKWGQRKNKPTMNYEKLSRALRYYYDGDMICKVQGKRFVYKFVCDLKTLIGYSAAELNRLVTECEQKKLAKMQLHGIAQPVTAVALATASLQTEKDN
Summary of the method: as §1

ERG = target: T4, ERG (Homo sapiens, UniProt P11308 1-479); settings: protein: recombinant; tags: N-terminal GST; dsDNA, one strand shown
T4 sequence: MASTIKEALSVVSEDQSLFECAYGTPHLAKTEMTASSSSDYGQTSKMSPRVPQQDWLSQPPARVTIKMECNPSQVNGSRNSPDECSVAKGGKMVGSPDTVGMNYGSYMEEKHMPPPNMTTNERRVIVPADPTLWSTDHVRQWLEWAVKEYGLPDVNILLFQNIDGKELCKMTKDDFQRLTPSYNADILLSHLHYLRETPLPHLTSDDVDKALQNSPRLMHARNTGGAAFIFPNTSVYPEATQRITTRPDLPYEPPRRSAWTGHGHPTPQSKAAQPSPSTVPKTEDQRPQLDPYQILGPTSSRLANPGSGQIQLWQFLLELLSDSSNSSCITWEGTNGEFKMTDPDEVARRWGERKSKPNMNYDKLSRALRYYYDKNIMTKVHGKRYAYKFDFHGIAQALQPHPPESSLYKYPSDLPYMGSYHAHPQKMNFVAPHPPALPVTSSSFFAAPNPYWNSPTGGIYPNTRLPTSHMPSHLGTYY
Summary of the method: as §1

ELF1 = ELF1 (Homo sapiens, UniProt P32519 1-619); settings: protein: recombinant; tags: N-terminal GST; dsDNA, one strand shown
ELF1, sequence (P32519 whole entry): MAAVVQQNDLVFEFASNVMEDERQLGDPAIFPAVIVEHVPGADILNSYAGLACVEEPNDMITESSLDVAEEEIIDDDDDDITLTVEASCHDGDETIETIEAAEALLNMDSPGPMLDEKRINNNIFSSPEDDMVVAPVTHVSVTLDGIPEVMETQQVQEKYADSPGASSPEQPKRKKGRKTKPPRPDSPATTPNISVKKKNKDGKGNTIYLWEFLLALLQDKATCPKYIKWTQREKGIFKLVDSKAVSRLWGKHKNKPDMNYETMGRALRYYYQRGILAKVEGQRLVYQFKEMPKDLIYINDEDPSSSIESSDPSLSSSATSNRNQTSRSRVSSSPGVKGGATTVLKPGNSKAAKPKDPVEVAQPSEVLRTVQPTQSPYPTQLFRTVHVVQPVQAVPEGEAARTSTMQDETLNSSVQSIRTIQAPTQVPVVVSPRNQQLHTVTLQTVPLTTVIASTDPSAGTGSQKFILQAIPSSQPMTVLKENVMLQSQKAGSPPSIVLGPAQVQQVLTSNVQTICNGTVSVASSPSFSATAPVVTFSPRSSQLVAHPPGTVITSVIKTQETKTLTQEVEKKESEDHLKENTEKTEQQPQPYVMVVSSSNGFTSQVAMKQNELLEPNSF
Summary of the method: as §1

EHF = target: T5, EHF (Homo sapiens, UniProt Q9NZC4 1-300); settings: protein: recombinant; tags: N-terminal GST; dsDNA, one strand shown
T5 sequence: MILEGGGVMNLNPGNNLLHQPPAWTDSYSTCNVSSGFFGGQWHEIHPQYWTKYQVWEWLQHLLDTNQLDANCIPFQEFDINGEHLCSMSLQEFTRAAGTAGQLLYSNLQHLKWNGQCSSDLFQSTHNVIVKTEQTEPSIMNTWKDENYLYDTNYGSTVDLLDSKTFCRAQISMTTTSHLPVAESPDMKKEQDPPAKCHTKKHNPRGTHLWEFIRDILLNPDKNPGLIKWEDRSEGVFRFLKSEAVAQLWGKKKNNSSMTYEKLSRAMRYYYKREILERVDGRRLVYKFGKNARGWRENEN
Summary of the method: as §1

SPI1 = SPI1 (Homo sapiens, UniProt P17947 1-270); settings: protein: recombinant; tags: N-terminal GST; dsDNA, one strand shown
Summary of the method: as §1

SPIB = SPIB (Homo sapiens, UniProt Q01892 1-262); settings: protein: recombinant; tags: N-terminal GST; dsDNA, one strand shown
SPIB, sequence (Q01892 whole entry): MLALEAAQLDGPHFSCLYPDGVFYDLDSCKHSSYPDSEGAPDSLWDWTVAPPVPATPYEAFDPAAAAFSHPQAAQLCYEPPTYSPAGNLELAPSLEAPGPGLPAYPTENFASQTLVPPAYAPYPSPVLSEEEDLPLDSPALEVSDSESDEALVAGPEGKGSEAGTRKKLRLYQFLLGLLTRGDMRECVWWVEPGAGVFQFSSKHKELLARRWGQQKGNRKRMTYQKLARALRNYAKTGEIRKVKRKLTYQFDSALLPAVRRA
Summary of the method: as §1

ELK3 = target: T6, ELK3 (Homo sapiens, UniProt P41970 1-407); settings: protein: recombinant; tags: N-terminal GST; dsDNA, one strand shown
T6 sequence: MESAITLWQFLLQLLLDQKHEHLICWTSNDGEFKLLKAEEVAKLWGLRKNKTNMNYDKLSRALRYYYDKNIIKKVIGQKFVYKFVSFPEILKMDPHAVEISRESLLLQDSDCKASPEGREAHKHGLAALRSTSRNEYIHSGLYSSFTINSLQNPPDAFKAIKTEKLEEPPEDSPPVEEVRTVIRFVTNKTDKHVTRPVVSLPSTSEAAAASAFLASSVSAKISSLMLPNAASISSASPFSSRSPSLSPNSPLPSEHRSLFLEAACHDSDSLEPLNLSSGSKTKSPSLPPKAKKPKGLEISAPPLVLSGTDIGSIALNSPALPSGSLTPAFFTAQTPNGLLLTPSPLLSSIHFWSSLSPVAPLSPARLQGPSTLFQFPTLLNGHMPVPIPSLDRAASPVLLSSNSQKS
Summary of the method: as §1

FEV = target: T7, FEV (Homo sapiens, UniProt Q99581 1-238); settings: protein: recombinant; tags: N-terminal GST; dsDNA, one strand shown
T7 sequence: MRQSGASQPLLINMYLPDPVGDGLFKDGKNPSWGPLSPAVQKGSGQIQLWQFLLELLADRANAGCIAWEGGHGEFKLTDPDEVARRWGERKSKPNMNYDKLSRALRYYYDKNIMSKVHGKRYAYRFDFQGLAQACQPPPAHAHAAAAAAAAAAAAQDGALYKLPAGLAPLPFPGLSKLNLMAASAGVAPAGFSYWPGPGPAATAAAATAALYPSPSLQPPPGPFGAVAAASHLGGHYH
Summary of the method: as §1

ETV5 = ETV5 (Homo sapiens, UniProt P41161 1-510); settings: protein: recombinant; tags: N-terminal GST; dsDNA, one strand shown
ETV5, sequence (P41161 whole entry): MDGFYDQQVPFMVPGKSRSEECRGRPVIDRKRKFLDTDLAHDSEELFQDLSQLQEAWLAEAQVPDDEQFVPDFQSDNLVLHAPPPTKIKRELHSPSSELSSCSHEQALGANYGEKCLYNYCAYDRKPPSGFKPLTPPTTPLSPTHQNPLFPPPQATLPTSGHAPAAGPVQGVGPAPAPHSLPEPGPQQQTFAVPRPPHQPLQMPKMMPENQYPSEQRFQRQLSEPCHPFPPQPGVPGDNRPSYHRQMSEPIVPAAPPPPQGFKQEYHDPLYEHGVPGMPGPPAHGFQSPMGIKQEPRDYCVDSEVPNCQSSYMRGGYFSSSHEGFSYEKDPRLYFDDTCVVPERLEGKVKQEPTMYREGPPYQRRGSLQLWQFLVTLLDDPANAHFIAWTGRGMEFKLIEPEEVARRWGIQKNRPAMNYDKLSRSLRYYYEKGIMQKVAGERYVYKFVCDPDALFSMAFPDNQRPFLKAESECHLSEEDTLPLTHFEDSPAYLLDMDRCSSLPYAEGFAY
Summary of the method: as §1

HSF1 = HSF1 (Homo sapiens, UniProt Q00613 1-529); settings: protein: recombinant; tags: N-terminal GST; chain copies: 3; dsDNA, one strand shown
HSF1, sequence (Q00613 whole entry): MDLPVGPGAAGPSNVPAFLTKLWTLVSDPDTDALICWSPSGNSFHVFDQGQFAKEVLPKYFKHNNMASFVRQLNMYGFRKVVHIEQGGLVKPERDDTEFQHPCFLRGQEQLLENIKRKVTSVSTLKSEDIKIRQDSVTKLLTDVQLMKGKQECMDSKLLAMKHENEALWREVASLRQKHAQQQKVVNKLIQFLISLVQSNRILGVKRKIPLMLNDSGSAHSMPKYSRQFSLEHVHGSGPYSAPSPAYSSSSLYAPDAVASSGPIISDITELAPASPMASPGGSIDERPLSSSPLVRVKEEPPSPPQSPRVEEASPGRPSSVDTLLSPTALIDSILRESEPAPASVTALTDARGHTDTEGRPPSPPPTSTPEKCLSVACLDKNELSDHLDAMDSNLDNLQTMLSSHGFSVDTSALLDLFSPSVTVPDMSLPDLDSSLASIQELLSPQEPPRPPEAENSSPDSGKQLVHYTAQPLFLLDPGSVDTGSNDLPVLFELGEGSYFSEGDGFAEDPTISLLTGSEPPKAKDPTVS
Summary of the method: as §1

SPIC = target: T8, SPIC (Homo sapiens, UniProt Q8N5J4 1-248); settings: protein: recombinant; tags: N-terminal GST; dsDNA, one strand shown
T8 sequence: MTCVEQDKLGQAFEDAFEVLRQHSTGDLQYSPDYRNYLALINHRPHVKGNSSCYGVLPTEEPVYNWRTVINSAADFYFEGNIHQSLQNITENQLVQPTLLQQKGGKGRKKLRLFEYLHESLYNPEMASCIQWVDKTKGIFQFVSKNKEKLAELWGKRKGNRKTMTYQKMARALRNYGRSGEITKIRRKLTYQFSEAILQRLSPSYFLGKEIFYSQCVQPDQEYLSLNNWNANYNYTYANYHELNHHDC
Summary of the method: as §1

ELF4 = ELF4 (Homo sapiens, UniProt Q99607 1-663); settings: protein: recombinant; tags: N-terminal GST; dsDNA, one strand shown
ELF4, sequence (Q99607 whole entry): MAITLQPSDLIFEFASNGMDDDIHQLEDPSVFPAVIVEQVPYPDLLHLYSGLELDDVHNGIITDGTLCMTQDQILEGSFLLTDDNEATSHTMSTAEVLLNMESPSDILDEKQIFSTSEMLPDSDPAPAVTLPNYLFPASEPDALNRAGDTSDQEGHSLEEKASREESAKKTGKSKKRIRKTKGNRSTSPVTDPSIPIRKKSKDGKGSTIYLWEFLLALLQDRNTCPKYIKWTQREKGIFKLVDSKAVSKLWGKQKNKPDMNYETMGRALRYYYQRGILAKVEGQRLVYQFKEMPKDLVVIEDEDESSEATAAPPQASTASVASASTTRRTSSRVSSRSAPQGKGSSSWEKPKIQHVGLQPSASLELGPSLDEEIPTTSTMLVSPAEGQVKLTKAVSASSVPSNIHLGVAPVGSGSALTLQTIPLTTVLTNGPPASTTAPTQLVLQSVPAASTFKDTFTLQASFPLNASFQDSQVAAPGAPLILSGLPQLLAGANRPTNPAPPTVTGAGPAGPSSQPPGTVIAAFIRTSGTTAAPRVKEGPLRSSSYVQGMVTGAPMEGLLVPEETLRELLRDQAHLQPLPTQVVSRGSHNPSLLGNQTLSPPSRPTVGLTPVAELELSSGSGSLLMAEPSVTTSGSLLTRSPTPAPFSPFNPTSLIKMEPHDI
Summary of the method: as §1

ELK4 = target: T9, ELK4 (Homo sapiens, UniProt P28324-2 1-405); settings: protein: recombinant; tags: N-terminal GST; dsDNA, one strand shown
T9 sequence: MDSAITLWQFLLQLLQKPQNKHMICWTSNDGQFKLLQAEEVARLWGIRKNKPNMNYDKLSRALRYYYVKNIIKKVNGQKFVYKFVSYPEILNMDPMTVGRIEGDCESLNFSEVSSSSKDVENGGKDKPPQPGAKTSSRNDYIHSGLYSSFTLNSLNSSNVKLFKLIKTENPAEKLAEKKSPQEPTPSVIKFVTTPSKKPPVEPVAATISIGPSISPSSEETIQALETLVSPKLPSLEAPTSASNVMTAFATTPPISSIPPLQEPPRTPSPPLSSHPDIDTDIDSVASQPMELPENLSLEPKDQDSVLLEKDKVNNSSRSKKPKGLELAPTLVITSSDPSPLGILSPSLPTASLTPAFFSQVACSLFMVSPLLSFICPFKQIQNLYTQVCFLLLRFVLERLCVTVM
Summary of the method: as §1

ETV2 = target: T10, ETV2 (Homo sapiens, UniProt O00321 1-342); settings: protein: recombinant; tags: N-terminal GST; dsDNA, one strand shown
T10 sequence: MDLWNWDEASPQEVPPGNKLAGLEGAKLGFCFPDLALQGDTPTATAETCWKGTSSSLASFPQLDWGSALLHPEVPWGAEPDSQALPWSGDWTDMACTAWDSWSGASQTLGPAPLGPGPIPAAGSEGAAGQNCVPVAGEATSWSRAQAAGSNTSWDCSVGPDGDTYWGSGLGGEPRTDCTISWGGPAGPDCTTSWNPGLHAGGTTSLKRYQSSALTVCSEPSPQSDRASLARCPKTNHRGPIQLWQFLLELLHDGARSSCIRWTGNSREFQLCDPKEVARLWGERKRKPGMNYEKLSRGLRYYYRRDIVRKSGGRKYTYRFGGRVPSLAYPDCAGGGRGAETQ
Summary of the method: as §1

ELF3 = target: T11, ELF3 (Homo sapiens, UniProt P78545 1-371); settings: protein: recombinant; tags: N-terminal GST; dsDNA, one strand shown
T11 sequence: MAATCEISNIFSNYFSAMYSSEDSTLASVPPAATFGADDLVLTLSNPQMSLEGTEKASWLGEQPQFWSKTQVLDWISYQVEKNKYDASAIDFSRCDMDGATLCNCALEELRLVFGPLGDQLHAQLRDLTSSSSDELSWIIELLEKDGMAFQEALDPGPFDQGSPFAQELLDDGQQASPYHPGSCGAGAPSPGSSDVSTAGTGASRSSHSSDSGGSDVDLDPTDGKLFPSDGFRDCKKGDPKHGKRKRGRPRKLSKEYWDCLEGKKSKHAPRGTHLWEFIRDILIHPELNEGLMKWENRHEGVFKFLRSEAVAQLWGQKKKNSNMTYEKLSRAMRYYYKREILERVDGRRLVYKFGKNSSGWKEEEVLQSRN
Summary of the method: as §1

CRX = CRX (Homo sapiens, UniProt O43186 1-299); settings: protein: recombinant; tags: N-terminal GST; dsDNA, one strand shown
CRX, sequence (O43186 whole entry): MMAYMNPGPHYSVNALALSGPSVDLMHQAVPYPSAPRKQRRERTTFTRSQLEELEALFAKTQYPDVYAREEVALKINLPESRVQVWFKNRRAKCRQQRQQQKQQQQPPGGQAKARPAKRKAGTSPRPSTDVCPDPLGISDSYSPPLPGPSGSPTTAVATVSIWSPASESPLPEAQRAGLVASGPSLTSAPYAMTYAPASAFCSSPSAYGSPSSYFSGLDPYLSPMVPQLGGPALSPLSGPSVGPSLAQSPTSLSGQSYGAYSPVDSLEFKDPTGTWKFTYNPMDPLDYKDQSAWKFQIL
Summary of the method: as §1

ETV1 = ETV1 (Homo sapiens, UniProt P50549 1-477); settings: protein: recombinant; tags: N-terminal GST; dsDNA, one strand shown
ETV1, sequence (P50549 whole entry): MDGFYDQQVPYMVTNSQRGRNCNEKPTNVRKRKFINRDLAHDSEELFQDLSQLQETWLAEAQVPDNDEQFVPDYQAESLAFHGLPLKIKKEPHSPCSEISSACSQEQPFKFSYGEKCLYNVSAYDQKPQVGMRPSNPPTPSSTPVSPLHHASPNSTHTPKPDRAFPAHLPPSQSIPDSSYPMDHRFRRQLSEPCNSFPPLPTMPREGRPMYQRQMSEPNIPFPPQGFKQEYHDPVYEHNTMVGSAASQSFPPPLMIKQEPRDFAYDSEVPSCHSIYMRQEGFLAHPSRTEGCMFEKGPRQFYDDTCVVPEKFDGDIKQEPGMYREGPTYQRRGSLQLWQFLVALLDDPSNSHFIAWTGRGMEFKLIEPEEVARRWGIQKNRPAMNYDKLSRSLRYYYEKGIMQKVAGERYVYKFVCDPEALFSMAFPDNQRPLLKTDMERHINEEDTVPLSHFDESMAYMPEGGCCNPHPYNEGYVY
Summary of the method: as §1

TGAACT
binding signal (FLI1): 1.27 fold enrichment (6-mer frequency, TF over GST control)
binding signal (ELK1): 1.19 fold enrichment (6-mer frequency, TF over GST control)
binding signal (GABPA): 1.33 fold enrichment (6-mer frequency, TF over GST control)
binding signal (ERG): 1.32 fold enrichment (6-mer frequency, TF over GST control)
binding signal (ELF1): 1.2 fold enrichment (6-mer frequency, TF over GST control)
binding signal (EHF): 1.34 fold enrichment (6-mer frequency, TF over GST control)
binding signal (SPI1): 1.17 fold enrichment (6-mer frequency, TF over GST control)
binding signal (SPIB): 1.25 fold enrichment (6-mer frequency, TF over GST control)
binding signal (ELK3): 1.19 fold enrichment (6-mer frequency, TF over GST control)
binding signal (FEV): 1.28 fold enrichment (6-mer frequency, TF over GST control)
binding signal (ETV5): 1.19 fold enrichment (6-mer frequency, TF over GST control)
binding signal (HSF1): 1.19 fold enrichment (6-mer frequency, TF over GST control)
binding signal (SPIC): 1.34 fold enrichment (6-mer frequency, TF over GST control)
binding signal (ELF4): 1.23 fold enrichment (6-mer frequency, TF over GST control)
binding signal (ELK4): 1.22 fold enrichment (6-mer frequency, TF over GST control)
binding signal (ETV2): 1.2 fold enrichment (6-mer frequency, TF over GST control)
binding signal (ELF3): 1.11 fold enrichment (6-mer frequency, TF over GST control)
binding signal (CRX): 1.12 fold enrichment (6-mer frequency, TF over GST control)
binding signal (ETV1): 1.24 fold enrichment (6-mer frequency, TF over GST control)
